A selection: hits, their analogues and other compounds. The true share with any hit is near 1.1%.
VACV mCherry inh = inhibitors of vaccinia virus infection (mCherry reporter signal) | Vaccinia virus mCherry reporter infection, fluorescence | Potency, µM (highest dose often 36.5 µM), for the others: top-dose activity change, negative = inhibition, most hits filed as inhibitors | 310,000 compounds, 0.63% hits | AID 720579; calls by dose curve; tested in A549 cells; further: nearly all actives have a fitted effect of over 35% in size
AmpC inh no detg = inhibitors of E. coli AmpC beta-lactamase without detergent | 330,000 compounds, 0.52% hits | P00811 | AmpC nitrocefin hydrolysis, absorbance 480 nm, 0.0001% Triton | Potency, µM (series often up to 57.1 µM), for inactives: at the top dose activity change, negative = inhibition, hits mostly inhibitors;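 further: plate controls were no compound for no effect and no enzyme for full effect; nearly all actives have a fitted effect of over 20% in size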
Target sequence (P00811 whole entry, looked up): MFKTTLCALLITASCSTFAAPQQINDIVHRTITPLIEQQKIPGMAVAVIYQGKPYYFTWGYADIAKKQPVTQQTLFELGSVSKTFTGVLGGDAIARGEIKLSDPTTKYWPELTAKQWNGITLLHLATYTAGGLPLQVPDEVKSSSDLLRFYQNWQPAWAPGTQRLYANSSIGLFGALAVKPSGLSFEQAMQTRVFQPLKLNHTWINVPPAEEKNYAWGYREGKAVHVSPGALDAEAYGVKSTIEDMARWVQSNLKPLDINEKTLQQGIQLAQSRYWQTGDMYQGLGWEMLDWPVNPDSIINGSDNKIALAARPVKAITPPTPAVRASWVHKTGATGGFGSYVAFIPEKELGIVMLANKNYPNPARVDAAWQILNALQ
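AmpC (5.3 nM in the dispensed reagent) in 20 mM phosphate pH 7.0 with 0.01% (detergent screen) or 0.0001% Triton X-100 was preincubated with compounds for 15 min at room temperature. Nitrocefin was then added from an 800 uM solution, and hydrolysis was followed at 480 nm.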
AmpC inh detg = inhibitors of E. coli AmpC beta-lactamase with detergent | 370,000 compounds, 0.041% hits | AmpC hydrolysis of nitrocefin, absorbance 480 nm, 0.01% Triton | P00811 | Potency, µM (highest dose often 114 µM), for inactives: top-dose activity change, negative = inhibition, most hits filed as inhibitors;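 further: 0% = no-compound wells and -100% = no-enzyme wells; nearly all actives have a fitted effect of over 25% in size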
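20 mM phosphate pH 7.0 + 0.01% (detergent screen) or 0.0001% Triton X-100; 5.3 nM AmpC reagent; cpd preinc 15 min RT; nitrocefin (800 uM stock) to start; A480 q20 s × 4 min; Activity was normalised to no-enzyme and no-compound control wells.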
VACV Venus inh = inhibitors of vaccinia virus (Venus reporter); Vaccinia virus Venus reporter expression, fluorescence; 330,000 compounds, 0.46% hits; Potency, µM (series often up to 36.5 µM), inactives show at the highest dose activity change, negative = inhibition, actives largely listed as inhibitors; calls by dose curve; tested in A549 cells; further: nearly all actives have a fitted effect of over 30% in size
An asterisk follows results filed as active; i = inactive; ? = inconclusive; · = no result given; ! = a repeat was not active; [ ] = remark or other dose. Unless noted, the call rests on the fitted dose curve; in most records, active means well fitted curve in the direction sought with a large enough effect; inconclusive means small, poorly fitted or top-dose-only effect, or another doubt; inactive means no such curve, though single readings can be large; an effect the other way counts as inactive or inconclusive. Unless noted, on the % scale 0 is the no-effect control and ±100 the full control effect; potency means the concentration at half of the fitted maximal effect.

SMILES | VACV mCherry inh | AmpC inh no detg | AmpC inh detg | VACV Venus inh
Cc1ccc(-c2cc(C(=O)Nc3ccc(S(=O)(=O)Nc4cc(C)on4)cc3)c3ccccc3n2)c(C)c1 | · | 10µM* | ? | -16%
Cn1c(SCC(=O)Nc2ccc(F)cc2F)nnc1-c1cccnc1 | · | 0.32µM* | ? | ·
CCCCn1c(SCC(=O)c2ccc(O)c(O)c2)nc2ccsc2c1=O | 22µM* | -31% | -4% | ?
CNc1ccc(S(=O)(=O)NCC(=O)OCC(=O)Nc2cccc(Cl)c2Cl)cc1[N+](=O)[O-] | i | 25µM* | -4% | -11%
CCOC(=O)CSc1nnc([C@H](Cc2ccccc2)NC(=O)OC(C)(C)C)o1 | · | 25% | -7% | ·
O=C(Nc1ccccc1Cl)N1CCN(c2ccc3nnc(-c4ccc(F)cc4)n3n2)CC1 | -4% | 62% | ? | -7%
O=C(CSc1cn(Cc2ccccc2)c2ccccc12)N1CCOCC1 | 3% | 45µM* | ? | -5%
COc1ccc2c(c1)-c1nc(NC(=O)c3cc(Cl)ccc3OC)sc1CC2 | 10µM* | · | 22% | 10µM*
C[C@@H]1O[C@@H](O[C@@H]2C=C3CCC4C(CC[C@]5(C)[C@@H](c6ccc(=O)oc6)CC[C@]45O)[C@@]3(C)CC2)[C@H](O)[C@H](O)[C@H]1O (stereo partly specified) | ? | 109% | ? | 0.63µM*
N/C(COc1cccc(Cl)c1)=N\NS(=O)(=O)c1ccccc1 | · | 0.32µM* | 2% | ·
C#CCOCCOCCOCCNc1nc(N2CCN(C(=O)CCCCCCCCCCNC(=O)[C@H]([C@@H](C)CC)n3cc(CCCCN=C(N)N)nn3)CC2)nc(N2CCN(C(=O)CCCCCCCCCCNC(=O)[C@H](CCCN=C(N)N)n3cc(C[C@@H](C)CC)nn3)CC2)n1 | · | 242% | 0% | ·
C=C(C)COc1ccc(-c2[nH]ncc2Oc2ccc(OC)cc2)c(O)c1 | 14µM* | -59% | 12% | ?
CCOc1ccc(-n2c(=O)[nH]cc(C(=O)N3CCc4ccccc43)c2=O)cc1 | ? | 2% | -4% | 2.8µM*
Cc1ccc(CN2C(=O)c3ccccc3C2C(=O)NCc2cccnc2)cc1 (stereo unspecified) | 10% | 0% | 4% | -4%
CCOC(=O)c1ccc(NC(=O)c2ccc(NS(C)(=O)=O)cc2)cc1 | -16% | -42% | ? | -11%
O=C(O)C1Nc2c(Cl)cc(Cl)cc2C2C=CCC12 (stereo unspecified) | -5% | 13µM* | ? | 28%
O=C(Nc1nc(-c2cc(F)ccc2F)cs1)c1ccccn1 | -12% | -55% | -5% | -8%
Cc1cc(NC(=O)CSc2cn(CCNC(=O)c3ccc(Cl)cc3)c3ccccc23)no1 | -29% | 10µM* | 3% | -20%
O=C(Nc1nccs1)c1ccc(-c2ccc(F)c(Cl)c2)o1 | · | 25µM* | 0% | ·
COc1ccc(C)cc1NC(=O)NC1CCCCCCC1 | -9% | 22µM* | 3% | -14%
CCn1c(C)nc2cc(C(=O)N/N=C/c3ccccc3)ccc21 | i | -16% | 0% | -1%
CCOc1ccccc1C(=O)NCC(=O)OCC(=O)NCCc1ccc(S(N)(=O)=O)cc1 | · | -2% | ? | -5%
NS(=O)(=O)c1ccc(NS(=O)(=O)c2ccc(NC(=O)c3ccc(-c4ccccc4)cc3)cc2)cc1 | i | 11µM* | -12% | -3%
COc1ccccc1CN1CCC2(CCC(CNC(=O)c3ccccc3N(C)C)O2)CC1 (stereo unspecified) | -16% | · | · | -2%
NS(=O)(=O)c1ccc(CCNC(=O)c2ccccc2OCc2ccc(F)cc2)cc1 | -8% | 11µM* | ? | -9%
SMILES | VACV mCherry inh | AmpC inh no detg | AmpC inh detg | VACV Venus inh
O=C(/C=C/c1c[nH]c2ccccc12)c1ccccc1 | ? | 16µM* | -9% | ?
C/C(Cl)=C\Cn1c(O)c(N=NC(N)=S)c2ccccc21 | 0.32µM* | -43% | -3% | ?
O=C(Cn1cncn1)N1CCOc2ccc(CN3CCN(c4ccccc4)CC3)cc2C1 | -9% | · | · | -8%
Cc1cc(NS(=O)(=O)c2ccc(NC(=O)c3cnc4sccn4c3=O)cc2)nc(C)n1 | 4% | -32% | 2% | 5%
COc1ccc(CN2CCOc3ccc(C(O)c4cccnc4)cc3C2)c(F)c1 (stereo unspecified) | -14% | · | · | -9%
COc1ccc(-c2nnc(SCC(=O)c3ccc(C)o3)o2)cc1 | 28µM* | -10% | -2% | ?
O=C(O)CC1(CC(=O)N2CCN(CCO)CC2)CCCC1 | -2% | -21% | -1% | 0%
O[C@@H]1CN(CC2CCCCC2)[C@@H](c2ccc(Cl)cc2)C[C@H]1n1cc(C2CC2)nn1 | ? | · | · | 14µM*
CN(Cc1cnc2nc(N)nc(N)c2n1)c1ccc(C(=O)N[C@@H](CCC(=O)O)C(=O)O)cc1 | 1µM*! | · | · | 3.2µM*
c1ccc(-c2c(-c3ccccc3)n(Cc3ccco3)c3ncnc(NCCCn4ccnc4)c23)cc1 | ? | 179% | -7% | 13µM*
Oc1ccc(Cl)cc1C1=NNC(c2cccs2)C1 (stereo unspecified) | ? | -47% | 5% | -8%
CCOC(=O)N1CCC(Nc2c(NCCCN(CC)CC)c(=O)c2=O)CC1 | 16% | -18% | -10% | 0%
O=C(Nc1nc(-c2ccccc2)cs1)Nc1ccc(F)cc1F | -27% | 20µM* | -2% | -12%
COc1ccc(NC(=S)NC(NC(=O)c2cccc(Cl)c2)C(Cl)(Cl)Cl)c([N+](=O)[O-])c1 (stereo unspecified) | ? | -16% | -9% | ?
CCOC(=O)Nc1ccc2c(c1)N(C(=O)CCN(CC)CC)c1ccccc1S2=O (stereo unspecified) | 10µM* | -12% | -7% | ?
O=c1[nH]c(=O)n(C2CC(O)C(CO)O2)cc1I (stereo unspecified) | 5µM* | · | · | ?
Cc1c2c(=O)n(-c3nc4ccccc4s3)nc-2cc(O)n1Cc1ccccc1 | · | 16µM* | 0% | ·
Cc1cc(C)n2nc(-c3cccnc3)nc2n1 | · | -16% | -15% | -2%
C[C@@H](NC(=O)c1coc(=O)c(Br)c1)c1ccccc1 | · | -17% | -2% | -8%
N#CCc1nc(C(c2ccccc2)c2ccccc2)no1 | 22% | 18µM* | -6% | 11%
O=C(NCC1Cc2cccc(-c3cnccn3)c2O1)c1ccc(F)c(Cl)c1 (stereo unspecified) | -10% | · | · | -4%
CCOC(=O)CNC(=O)CSc1ccc2nnc(-c3ccc(F)cc3)n2n1 | i | -15% | ? | -5%
O=C(CN1C(=O)CCSc2ccccc21)N1CCC2(CC1)OCCO2 | · | 0.28µM* | 3% | ·
N#CN=c1snc(-c2ccccc2)n1-c1ccc(Br)cc1 | 3.2µM* | · | · | ?
N#Cc1ccc(-c2ccco2)nc1SCC(=O)c1ccc(Cl)cc1 | -19% | 10µM* | 0% | -9%
SMILES | VACV mCherry inh | AmpC inh no detg | AmpC inh detg | VACV Venus inh
COc1ccc(Br)cc1CNc1ccc2[nH]c(=O)[nH]c2c1 | ? | -9%[2.29 µM] | -7% | 2%
Cc1c(C(=O)N2CCC(Cc3ccccc3)CC2)sc2ncnc(NCc3ccccn3)c12 | -24% | · | · | -16%
CCOc1cc(/C=N/NC(=O)c2ccc(CN3CCOCC3)cc2)ccc1OC | i | 14% | -4% | -15%
Cc1ccc(C(=O)N/C(=C/c2ccc(-c3ccc([N+](=O)[O-])cc3)o2)C(=O)NCCCN(C)C)cc1 | ? | · | · | 11µM*
CC(=O)c1ccccc1-c1ccc2c(c1)CC(CNC(=O)c1cc(C)on1)O2 (stereo unspecified) | -20% | · | · | -5%
Nc1c(N(CCC2=CCCCC2)C(=O)COc2ccc(F)cc2)c(=O)[nH]c(=O)n1Cc1ccccc1 | · | -40% | 5% | ·

Screening data: PubChem BioAssay, National Center for Advancing Translational Sciences (NCATS)
